# Bioassay records as filed in PubChem BioAssay.
# LmPK inh: inhibitors of Leishmania mexicana pyruvate kinase | Potency, µM (series often up to 57.5 µM), for the others: top-dose activity change, negative = inhibition, hits mostly inhibitors | hit rate 0.37% among 290,000 | purified LmPK, Kinase-Glo ATP luminescence, 1 h | Q27686 | AID 1721; further: potency means the concentration at half of the fitted maximal effect; on the % scale 0 is the no-effect control and ±100 the full control effect
#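 ATP generated from ADP (0.1 mM) and PEP (0.5 mM) by 0.1 nM LmPK over 1 h at room temperature (pH 7.2 imidazole buffer) was detected by coupled luciferase luminescence. Values were normalized to uninhibited and no-enzyme wells.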
# Shiga inhibitor: blocks Shiga toxin action in Vero cells | Vero cells, Shiga toxin protein synthesis inhibition reporter | inhibition, % at 38.7 µM | hit rate 9.2% among 290,000 | AID 2315; in the data active means inhibition mostly above about 28%, no sharp cut-off; inactive means mostly below about 43%; further: 0% is about no effect
# Cycloheximide cs: affects cycloheximide protein synthesis inhibition readout, counter-screen; cell reporter, cycloheximide protein synthesis inhibition counterscreen; max response, %; hit rate 12% among 300,000; AID 2314; in the data active means max response mostly above about 13%, no sharp cut-off; inactive means mostly below about 14%; further: read at 38.3 µM for the half of the compounds with a filed dose; 0% is about no effect
# FBPA Giardia inh: inhibitors of Giardia lamblia fructose-1,6-bisphosphate aldolase; purified Giardia FBPA; Potency, µM (top dose mostly 59.6 µM), without a hit: at the top dose activity, negative = inhibition, hits mostly inhibitors; hit rate 0.71% among 290,000; AID 2451; further: potency means the concentration at half of the fitted maximal effect; on the % scale 0 is the no-effect control and ±100 the full control effect; nearly all actives have a fitted effect of over 55% in size
# Target sequence (A8B2U2 whole entry, looked up): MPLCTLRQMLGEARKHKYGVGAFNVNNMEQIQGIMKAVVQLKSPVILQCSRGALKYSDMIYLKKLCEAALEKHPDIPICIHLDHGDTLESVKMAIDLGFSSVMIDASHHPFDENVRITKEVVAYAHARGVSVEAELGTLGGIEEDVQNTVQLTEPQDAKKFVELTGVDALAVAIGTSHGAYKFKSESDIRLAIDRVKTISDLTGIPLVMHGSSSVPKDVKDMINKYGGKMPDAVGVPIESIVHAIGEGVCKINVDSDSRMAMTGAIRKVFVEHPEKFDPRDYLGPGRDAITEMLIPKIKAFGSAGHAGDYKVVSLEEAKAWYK
#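 Giardia FBPA (40 nM reagent) was preincubated 10 min at RT with compound (up to 57.5 uM final), then substrate plus GAPDH/TPI/NAD/arsenate coupling system with diaphorase/resazurin was added; resorufin fluorescence (525/598 nm) was read after 20 min.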
# NS1 function inh: blocks influenza NS1 protein function. Potency, µM (series often up to 46.1 µM), inactives show at the highest dose activity, positive = more growth. hit rate 0.4% among 270,000; calls by dose curve; further: potency means the concentration at half of the fitted maximal effect; actives are rising curves; nearly all actives have a fitted effect of over 50% in size
#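 A cell-based growth assay was used: compounds that relieve NS1-induced slow growth of budding yeast raise OD600. Assay medium was yeast nitrogen base with ammonium sulphate and -URA supplement, pH 6.0, with 2% galactose.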
# Starred values were filed as active, the others as inactive; ? = inconclusive; / = no result given; [ ] = remark or other dose. Shown are actives, neighbours in structure and some others; about 14% of the full set was active somewhere. Unless noted, the call rests on the fitted dose curve; in most records, active means well fitted curve in the direction sought with a large enough effect; inconclusive means small, poorly fitted or top-dose-only effect, or another doubt; inactive means no such curve, though single readings can be large; an effect the other way counts as inactive or inconclusive.
SMILES,LmPK inh,Shiga inhibitor,Cycloheximide cs,FBPA Giardia inh,NS1 function inh
Cc1cccc2c(=O)c(-c3ccc(Cl)cc3)c(NC(=O)c3ccco3)oc12,3.1%,23.7*,15.8*,-13.4%,1.2%
CCOC(=O)c1cc(NC(=O)Nc2ccccn2)c(C)nc1C,6.7%[11.5 µM],36.7,27.1*,0.6%,/
O=C(CSc1ccc(-c2ccccc2)nn1)N1CCOCC1,-17.4%,19.1,23.6*,3.2%,3.5%
COc1cccc(Nc2ncc(C#N)c(N)n2)c1,-11.9%,81.1*,38.6*,-0.4%,-5.4%
COc1ccc(CC(=O)Nc2nc(-c3cccnc3)cs2)cc1,0.8%,-10.3,-4.1,4.1%,7.3%
O=C(O/N=C\c1ccc(N2CCCCC2)c([N+](=O)[O-])c1)c1ccc(Cl)cc1Cl,1.8%,-7.1,-2.8,-2.4%,-14.1%
CCOc1ccc(/C=N/NC(=O)Cc2csc(Nc3cccc(C(F)(F)F)c3)n2)c(OCC)c1,1.4%,-14.3,1.8,-5.2%,22.0%
COC(=O)C(O)(c1ccc(NC(=O)NC2CCCCC2)cc1)C(F)(F)F (centres undefined),-0.5%,39.0*,35.1*,-4.0%,4.7%
Cc1nc2ccc(NC(=O)CSc3nnc(C)s3)cc2[nH]1,-1.5%,-5.9,-2.9,?,-15.9%
COc1ccc(N2CCN(CCCNC(=O)C(=O)c3c(C)[nH]c4ccccc34)CC2)cc1,7.6%,0.4,10.3,/,2.6%
C=CCOc1ccc(/C=C/C(=O)Nc2ccc(C(=O)NC)cc2)cc1,-1.1%,-15.0,-4.8,-2.6%,5.3%
OC1OC[C@H](O)[C@H](O)[C@H]1O (some centres undefined),/,-0.9,-6.1,3.0%,/
COC(=O)N1CCC2(CC1)CN(c1ccccn1)C2,/,/,/,-1.3%,/
Cc1cccc(NC(=O)CSc2nnc(-c3cc(C)n(-c4ccccc4)c3C)o2)c1C,-1.5%,32.8*,25.1*,-3.3%,?
Cc1ccc(N2C(=O)CC3(CCCC3)CC2=O)cc1,-1.2%,9.8,17.4*,1.6%,2.6%
CCCNC(=S)N1CCN(c2nc(-c3ccc(C)cc3)cs2)CC1,0.4%,-1.8,12.8*,6.9%,20.8%
CCCC(=O)Nc1sc2c(c1C#N)CCCC2,3.6%,73.7*,32.8*,-6.4%,-4.9%
O=C(O)CSc1nnnn1-c1ccc2c(c1)OCCO2,1.1%,-6.4,-2.9,?,11.1%
Cc1c(/C=C2\NC(=O)NC2=O)c2ccccc2n1C,-1.3%,/,-2.6,-4.1%,15.5%
CC(=O)c1ccc([N+](=O)[O-])c(CS(=O)(=O)c2ccc(Cl)cc2)c1,-2.6%,-5.5,1.4,4.9%,0.0%
CN=c1scc(-c2cccs2)n1/N=C/c1ccc(O)c(O)c1O,?,-12.3,-5.2,?,?
C[C@H](NC(=O)c1ccccc1)C(=O)N1CCC2(CC1)NCCc1[nH]cnc12,-0.4%,1.3,-1.2,/,0.0%
N/C(=N\c1nc2ccccc2o1)NC(=O)c1ccccc1F,3.5%,100.0*,47.4*,-4.0%,-5.8%
Cc1[nH]n(-c2ccccc2)c(=O)c1C=Nc1ccc2[nH]c(=O)[nH]c2c1,-0.2%,-4.3,1.6,-2.1%,17.8%
CCc1c(C)nc2cc(-c3ccccc3)[nH]n2c1=O,1.0%,35.3*,34.1*,-22.8%,5.1%
SMILES,LmPK inh,Shiga inhibitor,Cycloheximide cs,FBPA Giardia inh,NS1 function inh
COc1ccc(CNC(=O)C[C@H]2C(=O)N(C3CCCCC3)C[C@@H]2Cc2ccccc2)cc1,-0.1%,11.3,-3.3,2.9%,21.7%
CCOC(=O)c1c(C)nsc1NC(=O)C1CCCCC1,-0.1%,-7.2,-4.7,2.4%,-17.7%
O=C(COC(=O)c1cc(-c2ccc(Cl)s2)nc2ccccc12)NCc1ccco1,8.6%,18.1,15.8*,-9.3%,15.2%
Cc1ccc(CC2C(=O)N(c3cc(C)ccc3C)C(=O)C2C)cc1 (centres undefined),-1.7%,-5.0,-2.2,-1.5%,-20.9%
Cc1cc(F)ccc1S(=O)(=O)N1CCCOC1CNC(=O)C(=O)NCc1ccccn1 (centres undefined),-2.5%,23.0,-3.1,/,4.8%
N=c1c2c3c(sc2ncn1Cc1ccco1)CCCCC3,-8.8%,42.0,21.3*,9.0%,28.9%
COc1ccc(-c2cn3ccc4ccccc4c3n2)cc1,-20.8%,63.8*,37.0*,-7.1%,3.2%
C=CCN=Cc1c(C)[nH]n(-c2ccccc2)c1=O,-2.6%,93.5*,22.1*,-0.2%,/
Brc1ccccc1-c1nnc(-c2cccnc2)o1,-12.9%,48.9*,29.5*,1.6%,-8.2%
COc1ccc(CCC(=O)Nc2ccc(Cn3ccnc3)cc2)cc1,3.5%,-8.0,0.7,-4.0%,14.5%
CCCn1c(=O)c2[nH]c(-c3ccccc3)nc2n(CCC)c1=O,/,/,/,10.5%,/
CCCC(=O)N/C(N)=N/c1nc(C)c2ccccc2n1,1.8%,18.3,16.5*,-12.8%,-5.0%
Cc1ccccc1-c1ccnc2[nH]n(-c3ccccc3)c(=O)c12,-2.6%,-3.3,-5.3,-14.8%,1.6%
CC(C)(C)Cc1nnc(NC(=O)c2ccc3c(c2)OCO3)s1,-6.2%,48.3*,43.8*,/,4.6%
CC(C)NC(=O)CC(=O)N/N=C/c1ccc(Br)cc1,2.6%,6.1,4.6,2.3%,24.1%
Cc1ccc(NC(=O)c2cc(S(=O)(=O)N3CCCC3)cn2C)cc1,-0.9%,4.7,-0.5,2.1%,-10.7%
COc1ccc(S(=O)(=O)NCC(=O)Nc2ccc3c(c2)OCCO3)cc1OC,10.9%,-2.2,2.2,-4.2%,23.6%
CC(=O)Nc1ccc(NC2=CC(=O)c3ccccc3C2=O)cc1,-7.0%,110.8*,54.9*,-26.9%,1.4%
CSCc1ccc(C(=O)Nc2cccc(C)c2C)cc1,-4.0%,21.4,48.6*,-1.5%,14.5%
Cn1c(=O)[nH]c(=O)c2c1nc(SCC(=O)O)n2CCCc1ccccc1,4.3%,-6.1,-1.9,-5.6%,2.5%
CC(C)C(=O)Nc1sc2c(c1C#N)CCCCC2,4.9%,61.8*,23.8*,?,-6.4%
N#CCC(=O)N/N=C/c1cc(Br)ccc1OCc1cccc2ccccc12,-1.6%,-5.7,-8.5,5.0%,18.7%
C/C(=C\C(=S)Nc1ccccc1)Nc1cccc2ccccc12,-4.7%,68.2*,41.5*,?,3.2%
CC1(c2ccccc2)NC(=O)N(CC(=O)Nc2ccccc2C(=O)NC2CC2)C1=O (centres undefined),-12.1%,-1.8,-1.8,/,1.6%
O=C(N=C1SC2CS(=O)(=O)CC2N1c1ccc(OC(F)(F)F)cc1)C1CC1 (centres undefined),2.4%,17.3,13.2,/,-1.1%
CCOC(=O)c1c(C)[nH]c(C(=O)COC(=O)c2ccc(O)cc2)c1C,2.7%,54.1*,22.4*,-3.0%,-0.2%
COc1ccc2[nH]c3c(c2c1)CCN1C(=O)N([C@@H](C)C(=O)NCc2ccccc2)C(=O)[C@]31C,0.0%,9.5,-3.7,-8.6%,20.7%
O=c1oc2ccccc2cc1-c1nc2c(s1)CCc1ccccc1-2,7.7%,63.0,21.5*,7.92µM*,12.4%
Cc1ccc(S(=O)(=O)Nc2ccc(-c3nc4ccc(C)cc4s3)cc2)cc1,-1.4%,2.0,-2.7,0.9%,19.2%
CCOC(=O)c1cccc(NC(=O)c2ccc(N(C)C)cc2)c1,-2.1%,108.3*,67.9*,-0.3%,6.6%
